In PubChem BioAssay AID1159580 (chemical genetic matrix, 2015):
Among all 5,500 compounds or so, about 2,000 (36%) were called active. Roughly 18% stayed inconclusive and do not appear here. Cut-off read from the data, not from the text of the source: active = normalized growth mostly below about 0.91 (no sharp cut-off); inconclusive = no clear call, values can overlap the other calls; inactive = mostly above about 0.92. The list shows a part of the results.

Test: chemical genetic growth profiling, strain panel (AID 1159580);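 note: tested at 20 µM; growth read once vehicle control cultures reached saturation at 30 °C; 1 = growth at the plate median or of vehicle wells; lower values mean less growth of the strain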
Conditions: growth OD

Measured: normalized growth

COC(=O)[C@H]1[C@H]2C[C@H]3c4[nH]c5cc(OC)ccc5c4CCN3C[C@H]2C[C@@H](OC(=O)c2cc(OC)c(OC)c(OC)c2)[C@@H]1OC
inactive: S. cerevisiae deletion strains, locus YKL009W, strain mrt4, hits give low values 0.991 | S. cerevisiae deletion strains, locus YKL068W, hits give low values 0.995 | S. cerevisiae deletion strains, locus YKL085W, strain MDH1 (second series), hits give low values 1 | S. cerevisiae deletion strains, locus YKL085W, strain MDH1, hits give low values 1 | S. cerevisiae deletion strains, locus YKL160W, strain elf1, hits give low values 0.995 | S. cerevisiae deletion strains, locus YKR001C, strain vps1, hits give low values 1.01 | S. cerevisiae deletion strains, locus YKR026C, strain gcn3, hits give low values 0.994 | S. cerevisiae deletion strains, locus YKR091W, strain srl3, hits give low values 1.02 | S. cerevisiae deletion strains, locus YLL001W, strain dnm1, hits give low values 1.03 | S. cerevisiae deletion strains, locus YLL026W, hits give low values 1.02 | S. cerevisiae deletion strains, locus YLL041C, strain sdh2, hits give low values 1.01 | S. cerevisiae deletion strains, locus YLR027C, strain aat2, hits give low values 1.01 | S. cerevisiae deletion strains, locus YLR039C, strain RIC1, hits give low values 0.971 | S. cerevisiae deletion strains, locus YLR058C, strain SHM2, hits give low values 0.992 | S. cerevisiae deletion strains, locus YLR102C, strain apc9, hits give low values 0.981 | S. cerevisiae deletion strains, locus YLR113W, strain HOG1, hits give low values 0.988 | S. cerevisiae deletion strains, locus YLR221C, strain rsa3, hits give low values 1 | S. cerevisiae deletion strains, locus YLR258W, strain gsy2, hits give low values 1.01 | S. cerevisiae deletion strains, locus YLR262C, strain YPT6 (second series), hits give low values 1 | S. cerevisiae deletion strains, locus YLR262C, strain YPT6, hits give low values 1 | S. cerevisiae deletion strains, locus YLR268W, strain sec22, hits give low values 0.987 | S. cerevisiae deletion strains, locus YLR320W, strain mms22, hits give low values 1.01 | S. cerevisiae deletion strains, locus YLR330W, strain CHS5, hits give low values 0.992 | S. cerevisiae deletion strains, locus YLR342W, strain FKS1 (second series), hits give low values 1.04 | S. cerevisiae deletion strains, locus YLR342W, strain FKS1, hits give low values 1.01 | S. cerevisiae deletion strains, locus YLR357W, strain rsc2, hits give low values 1 | S. cerevisiae deletion strains, locus YLR370C, strain arc18, hits give low values 1.01 | S. cerevisiae deletion strains, locus YLR371W, strain rom2, hits give low values 1 | S. cerevisiae deletion strains, locus YLR384C, strain iki3, hits give low values 0.998 | S. cerevisiae deletion strains, locus YLR418C, strain cdc73, hits give low values 0.998 | S. cerevisiae deletion strains, locus YML016C, strain PPZ1, hits give low values 0.998 | S. cerevisiae deletion strains, locus YML032C, strain rad52, hits give low values 0.991 | S. cerevisiae deletion strains, locus YML120C, strain ndi1, hits give low values 1.01 | S. cerevisiae deletion strains, locus YML124C, strain tub3, hits give low values 1.01 | S. cerevisiae deletion strains, locus YMR058W, strain fet3, hits give low values 1.01 | S. cerevisiae deletion strains, locus YMR078C, strain ctf18, hits give low values 1 | S. cerevisiae deletion strains, locus YMR125W, strain sto1, hits give low values 1.02 | S. cerevisiae deletion strains, locus YMR129W, hits give low values 0.999 | S. cerevisiae deletion strains, locus YMR205C, strain PFK2, hits give low values 1.02 | S. cerevisiae deletion strains, locus YMR223W, strain ubp8, hits give low values 1.02 | S. cerevisiae deletion strains, locus YMR231W, strain pep5, hits give low values 1.01 | S. cerevisiae deletion strains, locus YMR263W, strain SAP30, hits give low values 0.98 | S. cerevisiae deletion strains, locus YMR307W, strain GAS1, hits give low values 1.16 | S. cerevisiae deletion strains, locus YNL067W, strain RPL9B, hits give low values 0.961 | S. cerevisiae deletion strains, locus YNL071W, strain lat1, hits give low values 1.02 | S. cerevisiae deletion strains, locus YNL128W, strain TEP1, hits give low values 0.954 | S. cerevisiae deletion strains, locus YNL153C, strain GIM3, hits give low values 0.99 | S. cerevisiae deletion strains, locus YNL183C, strain NPR1, hits give low values 0.909 | S. cerevisiae deletion strains, locus YNL209W, strain ssb2, hits give low values 1.01 | S. cerevisiae deletion strains, locus YNL233W, strain BNI4, hits give low values 0.981 | S. cerevisiae deletion strains, locus YNL248C, strain rpa49, hits give low values 1 | S. cerevisiae deletion strains, locus YNL250W, strain rad50, hits give low values 0.985 | S. cerevisiae deletion strains, locus YNL271C, strain bni1, hits give low values 1.02 | S. cerevisiae deletion strains, locus YNL298W, strain CLA4, hits give low values 0.996 | S. cerevisiae deletion strains, locus YNL307C, strain MCK1, hits give low values 0.987 | S. cerevisiae deletion strains, locus YNL322C, strain KRE1 (second series), hits give low values 1.01 | S. cerevisiae deletion strains, locus YNL322C, strain KRE1, hits give low values 1 | S. cerevisiae deletion strains, locus YNR049C, strain mso1, hits give low values 1.02 | S. cerevisiae deletion strains, locus YNR052C, strain pop2, hits give low values 0.995 | S. cerevisiae deletion strains, locus YOL012C, strain htz1 2.11 | S. cerevisiae deletion strains, locus YOL147C, strain pex11, hits give low values 0.984 | S. cerevisiae deletion strains, locus YOR001W, strain rrp6, hits give low values 1.01 | S. cerevisiae deletion strains, locus YOR061W, strain CKA2, hits give low values 0.998 | S. cerevisiae deletion strains, locus YOR069W, strain VPS5, hits give low values 1 | S. cerevisiae deletion strains, locus YOR070C, strain gyp1, hits give low values 1.02 | S. cerevisiae deletion strains, locus YOR080W, strain dia2, hits give low values 1.01 | S. cerevisiae deletion strains, locus YOR083W, strain WHI5, hits give low values 0.987 | S. cerevisiae deletion strains, locus YOR106W, strain vam3, hits give low values 1 | S. cerevisiae deletion strains, locus YOR136W, strain idh2, hits give low values 0.997 | S. cerevisiae deletion strains, locus YOR144C, strain elg1, hits give low values 1.01 | S. cerevisiae deletion strains, locus YOR184W, strain ser1, hits give low values 1.01 | S. cerevisiae deletion strains, locus YOR231W, strain MKK1, hits give low values 0.948 | S. cerevisiae deletion strains, locus YOR265W, strain rbl2, hits give low values 1.02 | S. cerevisiae deletion strains, locus YOR270C, strain vph1, hits give low values 1.08 | S. cerevisiae deletion strains, locus YOR290C, strain snf2, hits give low values 0.971 | S. cerevisiae deletion strains, locus YOR316C, strain cot1, hits give low values 0.989 | S. cerevisiae deletion strains, locus YPL051W, strain arl3, hits give low values 0.977 | S. cerevisiae deletion strains, locus YPL055C, strain LGE1, hits give low values 0.978 | S. cerevisiae deletion strains, locus YPL078C, strain atp4, hits give low values 1 | S. cerevisiae deletion strains, locus YPL106C, strain sse1, hits give low values 0.999 | S. cerevisiae deletion strains, locus YPL240C, strain hsp82, hits give low values 1.03 | S. cerevisiae deletion strains, locus YPL256C, strain CLN2, hits give low values 0.977 | S. cerevisiae deletion strains, locus YPR119W, strain clb2, hits give low values 0.994 | S. cerevisiae deletion strains, locus YPR141C, strain kar3, hits give low values 1.01 | S. cerevisiae deletion strains, locus YPR163C, strain tif3, hits give low values 0.989 | S. cerevisiae deletion strains, locus YPR167C, strain met16, hits give low values 0.998 | S. cerevisiae deletion strains, strain wtn01, hits give low values 0.992 | S. cerevisiae strains, strain wild type, hits give low values 1
